Experimental findings from PubChem BioAssay (NCI) are described below.

About 83,000 compounds went through this panel and 20% of them were active in at least one assay; those are over-represented in the sample as a whole.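 Compound tested at a single concentration for 48 hours in 96-well plates; a percent growth value below 10 was scored as active.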 Values without a mark were called inactive. Calls of active or inactive are those of the source.

Among the test systems are SK-MEL-2 melanoma; EKVX NSCLC; SN12C renal; UO-31 renal; TK-10 renal; ACHN renal; CAKI-1 renal; A498 renal; CCRF-CEM leukemia; SR leukemia; RPMI-8226 leukemia; OVCAR-8 ovarian; OVCAR-5 ovarian; OVCAR-4 ovarian; SK-OV-3 ovarian; IGROV1 ovarian; OVCAR-3 ovarian; HS 578T breast; NCI/ADR-RES ovarian.
Holding throughout (test): NCI-60 one-dose screen, 48 h (100 = growth as untreated, 0 = no growth, -100 = all killed)
Holding throughout (details): 10 µM unless noted

As to `O=C(Nc1cccc(C(F)(F)F)c1)Nc1cccc(C(F)(F)F)c1`, the growth with SK-MEL-2 melanoma was -28.5% (active); in the assay on EKVX NSCLC it was 13.8%; with SN12C renal, 2.57% (active); in the assay with UO-31 renal it was 4.46% (active); in the assay with TK-10 renal it was -0.607% (active); in the assay on ACHN renal, 5.92% (active). Further, the growth in the assay on CAKI-1 renal is 16.4%; in the assay on A498 renal it was -18.2% (active); in the assay on CCRF-CEM leukemia, 2.44% (active); in the assay with SR leukemia it was -22.6% (active); in the assay with RPMI-8226 leukemia it was -10.5% (active); in the assay with OVCAR-8 ovarian it was 4.98% (active). Further, the growth was 25.3% with OVCAR-5 ovarian; 23.9% in the assay with OVCAR-4 ovarian; -15.3% (active) in the assay with SK-OV-3 ovarian; 26.8% with IGROV1 ovarian; 14.4% in the assay on OVCAR-3 ovarian; 8.56% (active) in the assay with HS 578T breast. The growth with NCI/ADR-RES ovarian is 7.46% (active).
In the case of `Cc1cc(NCc2cc(Nc3ccnc4cc(Cl)ccc34)ccc2F)nc(N2CCN(c3ccccc3)CC2)n1`, the growth was 84.5% in the assay on SK-MEL-2 melanoma; 64.8% in the assay with EKVX NSCLC; 49.9% in the assay with SN12C renal; 36.1% in the assay with UO-31 renal; 88.7% in the assay on TK-10 renal; 69.2% in the assay with ACHN renal. In addition, the growth with CAKI-1 renal is 72.3%; in the assay with A498 renal, 14.1%; in the assay with CCRF-CEM leukemia it was -7.8% (active); in the assay on SR leukemia it was -24.6% (active); in the assay on RPMI-8226 leukemia it was 42.8%; in the assay on OVCAR-8 ovarian it was 58.8%. Besides, the growth in the assay on OVCAR-5 ovarian is 92.6%; in the assay on OVCAR-4 ovarian it was 46.2%; with SK-OV-3 ovarian, 55.1%; with IGROV1 ovarian, 41.6%; in the assay on HS 578T breast it was 47.9%; in the assay on NCI/ADR-RES ovarian, 56.5%.
For `COc1cccc(C(=O)NCCCNc2cc(-c3cn(-c4ccccc4)nc3-c3cccc(OC)c3)ccn2)c1`, the growth in the assay on SK-MEL-2 melanoma was 70.2%; in the assay on EKVX NSCLC, 60.1%; in the assay on SN12C renal, 61.1%; in the assay on UO-31 renal, 26.6%; with TK-10 renal, 55.2%; in the assay on ACHN renal it was 60.9%. The growth was 65.4% with CAKI-1 renal; 49.2% in the assay with A498 renal; 24.7% in the assay on CCRF-CEM leukemia; 8.19% (active) with SR leukemia; 25.3% in the assay on RPMI-8226 leukemia; 26.7% in the assay with OVCAR-8 ovarian. Moreover, the growth was 82.1% in the assay with OVCAR-5 ovarian; 48.8% with SK-OV-3 ovarian; 58.9% in the assay with IGROV1 ovarian; 53.3% in the assay with OVCAR-3 ovarian; 22.1% with NCI/ADR-RES ovarian.
With `COC(=O)[C@]12CC[C@@H](C)[C@H](C)[C@@H]1C1=CC[C@@H]3[C@@]4(C)C(C=O)=C[C@@](C)(CO)[C@@H]4[C@H](O)C[C@@]3(C)[C@]1(C)CC2`, the growth is -31.7% (active) in the assay with SK-MEL-2 melanoma; 7.75% (active) with EKVX NSCLC; 1.62% (active) in the assay on SN12C renal; -31.5% (active) in the assay on UO-31 renal; -18.8% (active) in the assay with TK-10 renal; -81.6% (active) with ACHN renal. The growth in the assay on CAKI-1 renal was -28.7% (active); in the assay with A498 renal it was -5.03% (active); with CCRF-CEM leukemia it was 1.38% (active); in the assay with SR leukemia, -20.4% (active); in the assay on RPMI-8226 leukemia, -10.1% (active); with OVCAR-8 ovarian it was -2.42% (active). Further, the growth in the assay with OVCAR-5 ovarian is -19.7% (active); in the assay with OVCAR-4 ovarian, -5.06% (active); in the assay on SK-OV-3 ovarian it was 3.19% (active); in the assay with IGROV1 ovarian, 3.94% (active); in the assay with OVCAR-3 ovarian it was -91.9% (active); in the assay with NCI/ADR-RES ovarian, -10.2% (active).
Take `CCCCOc1nc2ccccc2cc1C1CNC(=O)c2ccccc2N1` (stereo unspecified): the growth with SK-MEL-2 melanoma was 15.7%; in the assay with EKVX NSCLC it was 33%; in the assay with SN12C renal, 44.1%; in the assay with UO-31 renal, 41.3%; with TK-10 renal, 34.3%; in the assay with ACHN renal, 46.7%. The growth in the assay on CAKI-1 renal was 42.6%; in the assay on A498 renal it was -11.2% (active); in the assay with CCRF-CEM leukemia, 12.6%; with SR leukemia, 19.8%; with RPMI-8226 leukemia, 25.6%; in the assay with OVCAR-8 ovarian it was 22.4%. The growth is 55.3% in the assay on OVCAR-5 ovarian; 47.7% with OVCAR-4 ovarian; 14.8% with SK-OV-3 ovarian; 38% with IGROV1 ovarian; -9.73% (active) in the assay with OVCAR-3 ovarian; 34.1% in the assay with HS 578T breast. Moreover, in the assay with NCI/ADR-RES ovarian, the growth was 3.84% (active).
As to `COc1cccc(-c2nn(-c3ccccc3)cc2-c2ccnc(NCCNC(=O)Nc3ccccc3)c2)c1`, the growth with SK-MEL-2 melanoma is 46.8%; in the assay on EKVX NSCLC it was 71.1%; in the assay on SN12C renal, 54%; in the assay on UO-31 renal, 39%; in the assay on TK-10 renal, 73.8%; with ACHN renal, 68.9%. Also, the growth was 64.9% with CAKI-1 renal; 43.8% in the assay on A498 renal; 54.7% in the assay on CCRF-CEM leukemia; -10.6% (active) with SR leukemia; 39.5% with RPMI-8226 leukemia; 38% in the assay with OVCAR-8 ovarian. Besides, the growth was 92.4% in the assay on OVCAR-5 ovarian; 53.9% in the assay on OVCAR-4 ovarian; 58% with SK-OV-3 ovarian; 65.4% in the assay on IGROV1 ovarian; 55.8% in the assay on OVCAR-3 ovarian; 31.4% in the assay on HS 578T breast. For the same molecule, the growth with NCI/ADR-RES ovarian was 34.8%.
Turning to `O=C(NCCCNc1cc(-c2cn(-c3ccccc3)nc2-c2cccc(O)c2)ccn1)c1ccc(F)cc1`, the growth in the assay with SK-MEL-2 melanoma is -8.95% (active); in the assay on EKVX NSCLC, 48.2%; in the assay with SN12C renal, 55%; in the assay on UO-31 renal it was 27.1%; with TK-10 renal, 60.4%; in the assay on ACHN renal, 51.7%. For the same molecule, the growth in the assay on CAKI-1 renal was 12.4%; with A498 renal, 29%; in the assay with CCRF-CEM leukemia, 22.3%; in the assay with SR leukemia, -26.4% (active); in the assay on RPMI-8226 leukemia, -9.31% (active); with OVCAR-8 ovarian, 36.1%. Further, the growth with OVCAR-5 ovarian is 58%; in the assay with OVCAR-4 ovarian it was 39.8%; with SK-OV-3 ovarian, 30.1%; in the assay with IGROV1 ovarian, 45.8%; with HS 578T breast it was -16.7% (active); in the assay on NCI/ADR-RES ovarian it was 19%.
With `COc1cccc(-c2nn(-c3ccccc3)cc2-c2ccnc(NCCNC(=O)Nc3cccc(C(F)(F)F)c3)c2)c1`, the growth in the assay with SK-MEL-2 melanoma was -25.2% (active); with EKVX NSCLC it was 45.1%; in the assay on SN12C renal, 28.4%; in the assay on UO-31 renal, -21.9% (active); in the assay with TK-10 renal it was 57.7%; in the assay with ACHN renal, 35.1%. The growth in the assay on CAKI-1 renal is 25.7%; in the assay with A498 renal, 39.7%; in the assay with CCRF-CEM leukemia, 28.7%; in the assay with SR leukemia, -21.2% (active); in the assay with RPMI-8226 leukemia, 32.6%; in the assay with OVCAR-8 ovarian, 19.8%. The growth was 58.4% in the assay on OVCAR-5 ovarian; 46.5% with OVCAR-4 ovarian; 44.9% with SK-OV-3 ovarian; 55.4% in the assay with IGROV1 ovarian; -21.3% (active) with HS 578T breast; 27.2% in the assay on NCI/ADR-RES ovarian.
